Measured values as given in publication PMC5540273 (PLoS ONE, 2017).

Experiments:
Conditions in all cases: concentration: 1 μM, replicates: in singlicate; n = 1
[1] = test system: TLK2
[2] = test system: TNIK
[3] = test system: TNK1
[4] = test system: TNK2
[5] = test system: TNNI3K
[6] = test system: T1, TRKA
T1 construct: gene NTRK1

[7] = test system: TRKB
[8] = test system: T2, TRKC
T2 construct: gene NTRK3

[9] = test system: TRPM6
[10] = test system: TSSK1B
[11] = test system: TSSK3
[12] = test system: TTK
[13] = test system: TXK
[14] = test system: TYK2(JH1domain-catalytic)
[15] = test system: TYK2(JH2domain-pseudokinase)
[16] = test system: TYRO3
[17] = test system: ULK1
[18] = test system: ULK2
[19] = test system: ULK3
[20] = test system: T3, VEGFR2
T3 construct: gene KDR
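Further: KINOMEscan kinase panel screen.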

Compound | %Inh [1] [%] | %Inh [2] [%] | %Inh [3] [%] | %Inh [4] [%] | %Inh [5] [%] | %Inh [6] [%] | %Inh [7] [%] | %Inh [8] [%] | %Inh [9] [%] | %Inh [10] [%] | %Inh [11] [%] | %Inh [12] [%] | %Inh [13] [%] | %Inh [14] [%] | %Inh [15] [%] | %Inh [16] [%] | %Inh [17] [%] | %Inh [18] [%] | %Inh [19] [%] | %Inh [20] [%]
Cc1nnc(-c2ccc(C)c(-c3ccc(C(=O)Nc4ccc(NS(C)(=O)=O)cc4)cc3)c2)o1 [GW702865] | 4 | 0 | 0 | 3 | 0 | 23 | 0 | 26 | 7 | 15 | 3 | 0 | 0 | 20 | 11 | 0 | 0 | 0 | 0 | 9
Cn1cc(-c2ccc3c(c2)CCN3C(=O)Cc2ccccc2Cl)c2c(N)ncnc21 [GSK2608885] | 0 | 69 | 100 | 74 | 64 | 42 | 0 | 0 | 33 | 17 | 7 | 17 | 85 | 33 | 0 | 100 | 6 | 0 | 6 | 82
Nc1nc(-c2ccc3c(N)n[nH]c3c2)cc(N2CCCC2)n1 [GSK2227430] | 0 | 0 | 0 | 0 | 0 | 0 | 0 | 0 | 0 | 0 | 17 | 11 | 0 | 0 | 46 | 0 | 0 | 0 | 2 | 0
NS(=O)(=O)c1cccc(-c2ccc3nccc(-c4cccc(S(N)(=O)=O)c4)c3c2)c1 [GW867253] | 15 | 16 | 0 | 0 | 0 | 0 | 0 | 0 | 0 | 0 | 0 | 0 | 5 | 0 | 39 | 0 | 12 | 81 | 18 | 4
O=C(c1ccc(-c2cc(-c3c[nH]nc3-c3ccccn3)ccn2)cc1)N1CCOCC1 [GW812171] | 13 | 30 | 0 | 0 | 0 | 0 | 0 | 0 | 17 | 0 | 0 | 0 | 11 | 0 | 21 | 0 | 14 | 38 | 3 | 0
CN(C1=C(c2ccccc2)C(=O)NC1=O)c1ccccc1 [SB-334860] | 6 | 4 | 7 | 18 | 20 | 18 | 0 | 0 | 31 | 11 | 15 | 0 | 83 | 0 | 0 | 0 | 5 | 8 | 6 | 12
COCCNC(=O)c1ccc(-c2cc(C(=O)NC3CC3)cc(F)c2C)cc1 [GW868318] | 0 | 0 | 40 | 16 | 11 | 27 | 43 | 30 | 20 | 0 | 24 | 0 | 18 | 9 | 33 | 21 | 46 | 37 | 47 | 16
CCn1cnc2c(N)ncnc21 [GW345098] | 0 | 17 | 7 | 10 | 4 | 24 | 0 | 7 | 81 | 20 | 6 | 0 | 8 | 23 | 0 | 32 | 0 | 21 | 0 | 0
Cl.Nc1ncnc2occ(-c3ccc(NC(=O)Nc4cc(C(F)(F)F)ccc4F)cc3)c12 [SB-707548] | 4 | 67 | 46 | 20 | 90.8 | 100 | 94.1 | 100 | 0 | 0 | 11 | 35 | 0 | 0 | 12 | 0 | 0 | 0 | 19 | 99.8
CCCCCc1nc2c(N)ncnc2n1CCCCC [SKF-97255] | 20 | 0 | 19 | 0 | 0 | 0 | 0 | 0 | 13 | 0 | 0 | 0 | 12 | 7 | 9 | 0 | 12 | 12 | 11 | 0
COc1ccc(COc2cc(-n3cnc4ccccc43)sc2C(N)=O)cc1 [GSK1024304] | 0 | 51 | 8 | 3 | 0 | 0 | 0 | 19 | 4 | 0 | 17 | 6 | 20 | 4 | 0 | 0 | 15 | 0 | 0 | 0
CN1c2ccc(CNc3ccc(F)cc3)cc2-c2c(cnn2C)S1(=O)=O | 0 | 9 | 12 | 0 | 0 | 0 | 0 | 0 | 0 | 0 | 0 | 0 | 0 | 0 | 0 | 0 | 0 | 0 | 0 | 0
O=c1cc(N2CCOCC2)nc2n(Cc3cccc(F)c3)ccn12 [GSK2297430] | 0 | 0 | 0 | 18 | 0 | 54 | 27 | 6 | 0 | 12 | 0 | 0 | 4 | 13 | 2 | 12 | 0 | 0 | 0 | 0
CSc1ccc(-c2cc3ncnc(SCC(=O)O)c3s2)cc1 | 0 | 3 | 57 | 14 | 0 | 0 | 0 | 0 | 0 | 0 | 0 | 0 | 0 | 0 | 0 | 0 | 0 | 8 | 0 | 0
N#Cc1c(N2CCOCC2)sc(-c2ccn[nH]2)c1-c1ccc(Cl)cc1 | 0 | 0 | 0 | 0 | 0 | 12 | 6 | 8 | 0 | 0 | 0 | 19 | 0 | 14 | 20 | 0 | 8 | 15 | 20 | 11
